Test results from publication PMC12136788.
Substitutions are numbered along the chain they refer to. Whole data set: some 24,000 sequences, median “enrichment r” near 0.99, cut for the highest 2% near 3.7. Only a selection was taken, and the highest values are over-represented in it overall.

T1: UNK ZnF1-3 (human, UniProt Q9C0B0 31-174)
T1 sequence: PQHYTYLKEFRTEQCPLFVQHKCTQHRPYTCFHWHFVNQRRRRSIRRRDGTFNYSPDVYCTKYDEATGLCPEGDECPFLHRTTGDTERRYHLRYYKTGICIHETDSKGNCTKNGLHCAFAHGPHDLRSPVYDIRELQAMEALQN

B1: chr5:121736274:121736275:+_ENSMUSG00000042744_ENSMUST00000119892|mus_mus|FALSE|FALSE (ssRNA)
RNA: GGGAGUUCUACAGUCCGACGAUCCUGGUGAAUGCACAUGGCGCCAACAUGGUGCAGUAACUGGUUUAUGACUUCAUUUGUGCUAAUGGCCUCUUCUUUGGGCUCGGUGAUGAUAUGGCUGACACCCAGUCUCUGGCACACGUACAACAGAGGAUUGAGCAUCA
B2: chr3:128198961:128198962:-_ENSG00000179348_ENST00000341105|hu_hu|motif|central (ssRNA)
RNA: GGGAGUUCUACAGUCCGACGAUCACUGGACCCAAAAAGAGUUUAAAAAUAAAACAAUUAACUCAUCAGCGAGUUAAGCCGGUGCAUUUUUUUAAUAUUUUUUCUUUUGUCUCAGAGUAGGAGGCGAGGGGGUUGAAGGGUUAGCAACAGAGGAUUGAGCAUCA
B3: chr12:48362563:48362564:+_ENSG00000134291_ENST00000256686|hu_hu|hu_hu_hu_mus_False|58_78 (ssRNA)
RNA: GGGAGUUCUACAGUCCGACGAUCUCCGUCAAGCCCUUCGAUAGACCCUUGCGGGGGUGGUAAAAACCACUUUGUAUUUCUAAAAAAAAGAAACGCCAAAAACUUUCCAAAAAGCGGGGGUGGGGUGAGGCGGGAGGGGGAGGUCAACAGAGGAUUGAGCAUCA
B4: 119691784_119693947_668_CDS_ENSG00000158290_ENST00000371322|human|control|control (ssRNA)
RNA: GGGAGUUCUACAGUCCGACGAUCGAGUUCUUCUAAAUUGUACUUAAUUGAAGUACUAUUCUGAAUAGCUUCCACUGCUUCUUUCAGUUUUUGCCAGGUUUCAUCUGUGUAGUUUUCUGGUAAUUUAGGCUUAUCUUUAAAGUUCAACAGAGGAUUGAGCAUCA
B5: chr14:105235747:105235748:-_ENSG00000142208_ENST00000407796|hu_hu|FALSE|FALSE (ssRNA)
RNA: GGGAGUUCUACAGUCCGACGAUCACUUUUAUUGAAGAAUUUGGAGGGAAGGUUCCAUAUUAUAUUAUAAUAGUAAAAAUACUAAAGUUGAAUGUUGUAAAAAAACGCCGUGGUGCAGCGGCAGCGGCAGCGUCUGGCCAGGAGCAACAGAGGAUUGAGCAUCA
B6: chr2:129025431:129025432:+_ENSMUSG00000027397_ENSMUST00000028880|mus_mus|motif|central (ssRNA)
RNA: GGGAGUUCUACAGUCCGACGAUCUUGCCACAGUAGAUUCCAUUCUCUAGUGUAGUGGUUCUUUAAAUAAUAAGAGAAUUACGGAGCGGCUUUUGAGAUGUGUAAACGGAAUGAGGUAUCAAAAUGCUAUAAUAAAUAGUAUAUCAACAGAGGAUUGAGCAUCA
B7: chr14:21319500:21319501:-_ENSMUSG00000021816_ENSMUST00000161445|mus_hu|motif|central (ssRNA)
RNA: GGGAGUUCUACAGUCCGACGAUCGAGUUGUAUUCCAGGGCAUGAGGGAAGCAGGCCACCAAAGUAAAGGGAAAUACCAAACGGCAGUGGCAAUCAAUACAGGUCAAUAAUUGUGAAAAAUUAGCACAUGGUUCCAUUUAGUUUCAACAGAGGAUUGAGCAUCA
B8: chr2:151326667:151326668:-_ENSG00000115963_ENST00000263895|hu_hu|FALSE|FALSE (ssRNA)
RNA: GGGAGUUCUACAGUCCGACGAUCUUUAUUUGUCUUAUUUACACAUGCCAAGGUGGCAACGUGAAAAAUGUCUCUGACGCUAUUUUCCGACUGUAAAGCUGAGCAUUCGAUAUAAGUAGCUGCUCCAAUCUGUUUGGCCAUAUUCAACAGAGGAUUGAGCAUCA
B9: 23376367_23376487_1679_3pUTR_ENSMUSG00000026158_ENSMUST00000027343|mouse|control|control (ssRNA)
RNA: GGGAGUUCUACAGUCCGACGAUCAUUUGAAAACACAUCCUAAAUGUAUUCUUUUAUUGGAUCUGGUCUUAAAACUUCUUAUUUAAUGUCCAAUUCAUUGUGAUCCAAAAUAAAAAGGCUUACAGCAAAAGUCACAGGUGGCCACAACAGAGGAUUGAGCAUCA
B10: chr17:55760890:55760891:+_ENSG00000153944_ENST00000284073|hu_mus|FALSE|FALSE (ssRNA)
RNA: GGGAGUUCUACAGUCCGACGAUCCAAUUUCAUAUGCAAUAUAAUACAGAAAGCAUGGCUGACCUUCAAUUUUAAAAAAAAAUGUAGUAAACUAUAUUGCUUUAUUCUUGAAGAUGCUGCUGCGGUGGGUGGAUGGCAGAGCGACAACAGAGGAUUGAGCAUCA
B11: chr14:105235747:105235748:-_ENSG00000142208_ENST00000407796|hu_mus|FALSE|FALSE (ssRNA)
RNA: GGGAGUUCUACAGUCCGACGAUCGAAAAGCAAUUUUUAUUGAAUUUGGAGGGACAGUUUCUUAUUAUAAUAGUAAAAAUGCUGAAGCUGAAUGUUGUAAAAAACGACAUGGUGCAGCAAUGGCCAGCGUCUGGCCGGGAGGGGCAACAGAGGAUUGAGCAUCA
B12: chr14:105235747:105235748:-_ENSG00000142208_ENST00000407796|hu_hu|motif|central (ssRNA)
RNA: B5 RNA with U82G, A83G
B13: chr10:71978566:71978567:-_ENSG00000180817_ENST00000373232|hu_hu|motif|central (ssRNA)
RNA: GGGAGUUCUACAGUCCGACGAUCUAAAGGGUCCUUUGUAGCAAUCUCCAUUUUUGCAUUAGACCAGCGUGGUACUUCAACGGCCAUGUGAAACACAUCCUUAUCUGCAUAAAUUGGAAUAUCAUGAAAUGGAGAUAUAUAUUGCAACAGAGGAUUGAGCAUCA
B14: chr2:47387610:47387611:-_ENSG00000143933_ENST00000272298|hu_mus|FALSE|FALSE (ssRNA)
RNA: GGGAGUUCUACAGUCCGACGAUCUCCACGCAGAGUUACAGCUCCACACUUCAACAACAACAUGCUGACAGUUCCUAAAAGCUACUUUAAAAAAGGCAUAACCCAGAUGUUCCCUCAUUGGACCAACUCCAUCUAAGUUUAGAUCAACAGAGGAUUGAGCAUCA

Molecular target: T1, UNK ZnF1-3
Assay: nsRBNS (natural sequence RNA bind-n-seq); RBNS binding buffer (assumed for nsRBNS): 25 mM Tris pH 7.5, 150 mM KCl, 3 mM MgCl2, 0.01% Triton X-100, 500 ug/ml BSA, 20 U/ml SUPERase-In, 4 C; UNK is unkempt and MSI1 is Musashi-1; names of the RNAs are library labels; protein concentration not given here; high values mean tight binding

Binder	binding signal
B1	0.813 enrichment R
B2	1.54 enrichment R
B3	3.57 enrichment R
B4	0.363 enrichment R
B5	7.85 enrichment R
B6	1.26 enrichment R
B7	2.39 enrichment R
B8	0.818 enrichment R
B9	0.637 enrichment R
B10	1.14 enrichment R
B11	4.04 enrichment R
B12	5.41 enrichment R
B13	0.593 enrichment R
B14	1.21 enrichment R
